HTR5A ag ctr: activates human HTR5A in OPRM1-OPRD1 agonist counter-screen. activation, % at 9.3 µM. actives 0.61% (n = 340,000). P47898. HTR5A agonist assay, luminescence, cell-based; in the data active = activation mostly above about 9.5%, no sharp cut-off; inactive = mostly below about 7.6%;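 also: 0% = cells with vehicle only and 100% = reference agonist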
OPRM1-OPRD1 ag: OPRM1-OPRD1 heterodimerization agonism; activation, % at 9.3 µM; cells, luminescence; actives 0.3% (n = 340,000); in the data active = activation above about 18%;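 also: 0% = vehicle-treated cells and 100% = reference agonist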
Target sequence (P35372 whole entry, looked up): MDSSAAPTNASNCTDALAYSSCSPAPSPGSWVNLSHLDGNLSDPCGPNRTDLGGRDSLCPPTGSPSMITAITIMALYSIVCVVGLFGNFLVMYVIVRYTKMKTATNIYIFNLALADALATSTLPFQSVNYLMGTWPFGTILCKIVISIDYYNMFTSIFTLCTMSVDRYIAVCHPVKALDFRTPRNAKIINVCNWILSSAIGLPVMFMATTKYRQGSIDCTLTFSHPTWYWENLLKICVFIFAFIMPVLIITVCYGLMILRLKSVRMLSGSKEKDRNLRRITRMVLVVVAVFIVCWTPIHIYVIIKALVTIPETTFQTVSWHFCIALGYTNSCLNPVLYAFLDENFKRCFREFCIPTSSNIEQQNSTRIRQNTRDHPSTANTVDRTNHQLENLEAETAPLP
Target sequence (P41143 whole entry, looked up): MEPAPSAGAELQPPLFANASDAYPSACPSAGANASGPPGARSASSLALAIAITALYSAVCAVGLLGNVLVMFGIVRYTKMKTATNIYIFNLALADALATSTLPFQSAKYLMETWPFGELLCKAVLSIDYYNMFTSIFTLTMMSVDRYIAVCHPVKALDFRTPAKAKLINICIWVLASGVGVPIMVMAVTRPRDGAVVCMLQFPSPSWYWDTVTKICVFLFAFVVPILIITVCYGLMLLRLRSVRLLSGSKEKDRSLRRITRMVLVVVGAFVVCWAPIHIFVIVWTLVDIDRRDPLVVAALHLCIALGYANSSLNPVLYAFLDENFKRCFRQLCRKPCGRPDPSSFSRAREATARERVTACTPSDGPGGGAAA
MOR-DOR inv ag: inverse agonists of human mu-delta opioid receptor heterodimerization. actives 0.21% (n = 340,000). P35372+P41143. inhibition, % at 9.3 µM. cell-based MOR-DOR heterodimer luminescence, inverse agonism; in the data active = inhibition above about 22%, passing the limit was not always enough;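 also: 0% = cells with DMSO and 100% = wells without cells with DMSO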
HTR5A inv ctr: counter-screen for OPRM1-OPRD1 inverse agonists: human HTR5A inverse agonism; inhibition, % at 9.3 µM; HTR5A cell line, luminescence; actives 0.083% (n = 340,000); P47898; AID 504634; in the data active = inhibition mostly above about 23%, no sharp cut-off; inactive = mostly below about 18%;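 also: 0% = cells with DMSO and 100% = no-cell wells with DMSO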
The depositor's hits bear a star. Sampled rows, rich in hits. Any-hit rate of the full collection: about 1.1%.

SMILES | HTR5A ag ctr | OPRM1-OPRD1 ag | MOR-DOR inv ag | HTR5A inv ctr
COc1cc(C(=O)O)cc(Br)c1OC1CCCC1 | 11* | -1 | 3 | -3
O=C(NC(C(=O)c1ccccc1)N1CCOCC1)c1cccs1 (stereo not given) | 12* | 1 | -7 | -26
COc1ccc(C(=O)c2sc3nc(-c4ccccc4)ccc3c2N)cc1OC | 18* | 10 | -58 | -10
NC(=S)N/N=C/c1ccc(-n2nncc2-c2ccc(Cl)cc2)cc1 | 4 | -2 | 9 | -11
Cc1ccccc1C(=O)O/N=C(\N)c1ccc([N+](=O)[O-])cc1 | 9.3* | 8 | -38 | -32
COc1ccc(CNS(=O)(=O)c2ccc(F)c(C(=O)Nc3ccccc3OC)c2)cc1 | 9.5* | 3 | -15 | -23
COc1cccc(C(=O)Nc2ccc(NC(=O)c3cc4ccccc4o3)c(OC)c2)c1 | 13* | 7 | -36 | -50
N/C(CC(=O)Nc1ccc(F)c(Cl)c1)=N\OC(=O)c1cccs1 | 13* | 13 | -64 | -3
CC(C)(C)NC(=O)CC1C[C@H](C(=O)N2CCCCC2)[C@@]2(CCc3ccccc3)c3[nH]c4ccccc4c3CCN2C1=O (stereo not given in full) | 2 | -2 | 11 | -8
CC1=Nc2cc(C(=O)NCCN3CCOCC3)ccc2Sc2c(C)ccc(C)c21 | 1 | -2 | 12 | 0
Nc1nnc(/C=C/c2cccc([N+](=O)[O-])c2)s1 | 3 | -1 | 3 | -11
Cc1ccc2nc(C)cc(C(=O)N3CCCC(N4CCN(c5ccccc5C)CC4)C3)c2c1 (stereo not given) | 3 | -5 | 16 | 8
Cc1ccccc1-n1c(=O)c2ccccc2n(CC(=O)NCc2ccco2)c1=O | 1 | -1 | 7 | 11
COc1ccc(-n2c(CN3CCN(c4ccccc4OC)CC3)nc3ccc([N+](=O)[O-])cc3c2=O)c(OC)c1 | 9.9* | -2 | 10 | -39
Cc1ccc(-n2ncc(C(=O)N3CCN(C(=O)c4ccco4)CC3)c2-n2cccc2)cc1 | 5 | -3 | 15 | -35
O=C1OCCN1C(=O)[C@H]1[C@H](c2ccc(Cl)cc2)C(c2ccc(F)cc2)=NN1c1ccccc1 | 4 | 6 | -29 | -16
CC(C)C[C@H](NC(=O)c1nc[nH]c1C(=O)NC1CCN(C(=O)OC(C)(C)C)CC1)C(=O)OCc1ccccc1 | 12* | 17 | -95 | -38
COc1ccc(CNC(=O)c2cc(=O)c3cc(C)c(C)cc3o2)cc1 | 10* | -2 | 9 | -36
O=C(NCC(c1ccc(F)cc1)N1CCOCC1)c1cc(F)c(F)c(F)c1F (stereo not given) | 1 | 2 | -14 | -2
COc1ccc(S(=O)(=O)Cc2ccc(C(=O)N3CC(C)CC(C)C3)o2)cc1 (stereo not given) | 13* | 0 | 0 | -36
S=c1nc2ccccc2c2nc(-c3ccccc3)[nH]n12 | 9.2* | -1 | 5 | -6
CC1Nc2ncnc(N3CCOCC3)c2N(Cc2ccccc2)C1=O (stereo not given) | -2 | -1 | 3 | -5
O=C(CSC(=S)N1CCOCC1)c1cc2ccccc2oc1=O | 10.0* | -1 | 5 | -36
Cc1nn(CC(=O)NNC(=O)c2cccc(Br)c2)c(C)c1[N+](=O)[O-] | 0 | -3 | 17 | -11
CCc1ccc(NC(=O)CSc2nc(=O)n(CCN(C)C)c3c2CCCC3)cc1 | 3 | -3 | 15 | -9
SMILES | HTR5A ag ctr | OPRM1-OPRD1 ag | MOR-DOR inv ag | HTR5A inv ctr
O=C(OCC(=O)N1CCOCC1)c1cc2ccccc2oc1=O | -5 | -4 | 16 | -6
Cc1nc2ccccc2c2oc(C(=O)Nc3ccc(C(C)C)cc3)cc12 | 14* | 8 | -56 | -39
CC(=O)Nc1nc(-c2cccs2)cs1 | -1 | -3 | 15 | 5
O=C(CSc1ccc2c(c1)OCCO2)Nc1ncccc1O | -4 | -2 | 13 | 9
O=C(NCC(c1ccc(F)cc1)N1CCOCC1)c1ccccc1F (stereo not given) | 12* | -3 | 17 | -36
O=c1ccc2cc(S(=O)(=O)N3CCN(c4ccccc4)CC3)ccc2[nH]1 | 6 | 4 | -20 | 11
COc1cc(C(=O)O/N=C(\N)c2ccc([N+](=O)[O-])cc2)cc(OC)c1OC | 4 | 10 | -74 | -11
CCCc1nc(C)cc(N2CCN(c3ccccc3)CC2)n1 | 9.6* | -2 | 8 | -34
Cc1ccc(-c2nnn(CC(=O)N(CC3CCCO3)C(C(=O)NC3CCCC3)c3ccc(O)cc3)n2)o1 (stereo not given) | 9.4* | -1 | 3 | -27
CC1=Nc2cc(C(=O)NCCCN3CCOCC3)ccc2Sc2c(C)ccc(C)c21 | 10.0* | -2 | 9 | -2
COc1cccc(NC(=O)CSCC(=O)Nc2ccccc2)c1 | -3 | -2 | 8 | -6
CCCCn1nc(C(=O)Nc2cc(S(=O)(=O)N(C)C)ccc2C)c2ccccc2c1=O | 1 | -1 | 4 | 11
Cc1c(C(=O)OCC(=O)Nc2ccc(S(N)(=O)=O)cc2)oc2c1ccc1ccccc12 | 12* | 10 | -48 | -21
COc1ccc2c(c1)Sc1ccccc1N2CCN(C)C | -4 | 19* | -108 | -8
COc1ccc(NC(=O)c2cc(-c3cc(C)cc(C)c3O)n[nH]2)cc1Cl | 11* | 8 | -42 | -34
Cc1cc(N2CCOCC2)nc2ccc(NC(=S)N3CCCCC3C)cc12 (stereo not given) | 12* | 3 | -22 | -33
COc1cc(/C=N/NC(=O)C(=O)NCc2ccco2)cc(Br)c1O | -2 | -4 | 22 | 2
NNc1nc(-c2ccccc2)cc(-c2ccccc2)n1 | -16 | -11 | 52* | 43*
COc1cc(NC(=O)c2ccccc2)ccc1NC(=O)c1cc2ccccc2o1 | -4 | 6 | -28 | 13
CCN(c1ccccc1)S(=O)(=O)c1ccc(C(=O)N(CCCN(C)C)c2nc3cc4c(cc3s2)OCO4)cc1 | 1 | 32* | -163 | 19
Cc1cccc(C)c1NC(=O)C(=O)NCCc1c[nH]c2ccccc12 | 0 | -2 | 9 | -12
Cc1ccc(Nc2cc(C)nn2-c2nc(C)cc(C)n2)cc1 | -2 | -2 | 11 | -1
CC(=O)Nc1ccc(S(=O)(=O)Nc2nc3ccccc3nc2Nc2ccccc2)cc1 | 5 | -1 | 5 | -13
Nc1ccc2nn(-c3ccccc3)nc2c1 | 12* | 10 | -51 | -31
COc1ccccc1CC(=O)N1CCN(S(=O)(=O)c2ccccc2F)CC1 | 6 | -2 | 9 | -23
SMILES | HTR5A ag ctr | OPRM1-OPRD1 ag | MOR-DOR inv ag | HTR5A inv ctr
O=S(=O)(c1ccc2nc(-c3ccccc3)[nH]c2c1)N1CCN(c2ccc(Cl)cc2)CC1 | 10* | 4 | -22 | -11
Cc1cc(C)c(C(=O)N2CCCC(CNC(=O)C3(c4ccc(Cl)cc4)CC3)C2)c(=O)[nH]1 (stereo not given) | 0 | -3 | 13 | 11
Cc1nc2sccn2c(=O)c1S(=O)(=O)Nc1ccc(N2CCN(S(C)(=O)=O)CC2)cc1 | -1 | 1 | -9 | 6
COc1ccc(NC(=O)Nc2cccc3c2O[C@H](CN(C)S(=O)(=O)c2ccc(OC)cc2)[C@@H](C)CN([C@H](C)CO)C3=O)cc1 | 2 | -3 | 14 | -7
CCOC(=O)c1ccc(NC(=O)c2cccc(S(=O)(=O)N3CCN(C(C)=O)CC3)c2)cc1 | 12* | 0 | -1 | -6
O=C(CC(Cc1ccccc1)C(=O)O)Nc1ccc(Cl)c(Cl)c1 (stereo not given) | 10.0* | 0 | 0 | -37
O=C(NCc1cccc(Br)c1)C1CC(c2ccc(C(F)(F)F)cc2)=NO1 (stereo not given) | 4 | 0 | -1 | -21
